These results are taken from PubChem BioAssay (EPA / NIEHS).

Read-out in experiment [1]: Transforming growth factor beta 1 (TGFb1), TGFB1 (gene 7040)
Description: BSK_KF3CT_TGFb1: BioMAP Diversity Plus: KF3CT Assay for Transforming growth factor beta 1 (TGFb1) Biomarker Activity (AID 2283072). The settings on record: primary human keratinocytes with fibroblasts; actives raise or lower the signal. The gist of the method: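 Human keratinocyte/foreskin fibroblast co-culture; TGF-b1 measured by ELISA 24 h after dosing, fitted bidirectionally versus DMSO. Cytotoxicity checked in parallel cultures by total protein (SRB staining, 560 nm).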

Read-out in experiment [2]: C-C motif chemokine 2 (Homo sapiens) (UniProt P13500)
Description: BSK_KF3CT_MCP1: BioMAP Diversity Plus: KF3CT Assay for Monocyte Chemoattractant Protein 1 (MCP1/CCL2) Biomarker Activity (AID 2283073). The settings on record: primary human keratinocytes with fibroblasts; actives raise or lower the signal. The method in brief: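 KF3CT skin co-culture (keratinocytes/foreskin fibroblasts), 24 h post-dose; MCP-1 by ELISA; gain/loss of signal fit bidirectionally vs DMSO baseline.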

Read-out in experiment [3]: Matrix Metallopeptidase 9 (MMP9), MMP9 (gene 4318)
The experiment is described as follows: BSK_KF3CT_MMP9: BioMAP Diversity Plus: KF3CT Assay for Matrix Metallopeptidase 9 (MMP9) Biomarker Activity (AID 2283074). The settings on record: primary human keratinocytes with fibroblasts; actives raise or lower the signal. The gist of the method: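 Human keratinocyte and foreskin fibroblast co-culture exposed to chemicals for 24 h; MMP9 biomarker measured by ELISA, bidirectional fitting relative to DMSO; cytotoxicity tracked by SRB total protein staining in parallel cultures.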

Read-out in experiment [4]: urokinase plasminogen activator (uPA), PLAU (gene 5328)
Description: BSK_KF3CT_uPA: BioMAP Diversity Plus: KF3CT Assay for urokinase plasminogen activator (uPA) Biomarker Activity (AID 2283075). As to conditions: primary human keratinocytes with fibroblasts; actives raise or lower the signal. The method in brief: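 Primary human keratinocyte/foreskin fibroblast co-culture exposed to chemical; uPA measured by ELISA at 24 h. Bidirectional fit versus DMSO, with parallel SRB total-protein staining for cytotoxicity.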

Read-out in experiment [5]: CD40, CD40 (gene 958)
The experiment is described as follows: BSK_LPS_CD40: BioMAP Diversity Plus: LPS Assay for CD40 Biomarker Activity (AID 2283076). As to conditions: primary human HUVEC with PBMC; actives raise or lower the signal. The gist of the method:
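ELISA readout of CD40 in HUVEC/PBMC co-culture (BSK_LPS system), 24 h post-dosing; bidirectional curve fit, DMSO baseline; parallel SRB total-protein staining for cytotoxicity.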

Read-out in experiment [6]: E-selectin (Homo sapiens) (UniProt P16581)
Description: BSK_LPS_Eselectin: BioMAP Diversity Plus: LPS Assay for Eselectin Biomarker Activity (AID 2283077). The settings on record: primary human HUVEC with PBMC; actives raise or lower the signal. The method in brief:
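ELISA readout of E-selectin, 24 h post-dose, HUVEC + PBMC co-culture (LPS system). Gain or loss of signal vs DMSO baseline, bidirectional fit.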

Read-out in experiment [7]: Interleukin-8 (IL8), CXCL8 (gene 3576)
Description: BSK_LPS_IL8: BioMAP Diversity Plus: LPS Assay for Interleukin-8 (IL8) Biomarker Activity (AID 2283078). As to conditions: primary human HUVEC with PBMC; actives raise or lower the signal. The gist of the method:
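HUVEC + PBMC co-culture, LPS-activated; test chemicals dosed, IL-8 read by ELISA at 24 h. Bidirectional curve fit vs DMSO baseline (gain or loss of signal).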

Experiment [8] can be described thus: BSK_LPS_SRB: Viability Assessment in the BioMAP Diversity Plus: LPS Assay (AID 2283079).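 Also: total protein by sulforhodamine B absorbance as a cytotoxicity measure; measured one day after compound addition; fitted in both directions against DMSO so loss or gain of signal counts.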 The settings on record: primary human HUVEC with PBMC. The gist of the method: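 HUVEC + PBMC co-culture, LPS-stimulated; compound 24 h. 10% TCA fix, 0.1% SRB stain, A560. Bidirectional fit vs DMSO.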
Read-out in experiment [9]: Interleukin-1 alpha (IL1a), IL1A (gene 3552)
Description: BSK_LPS_IL1a: BioMAP Diversity Plus: LPS Assay for Interleukin-1 alpha (IL1a) Biomarker Activity (AID 2283080). The settings on record: primary human HUVEC with PBMC; actives raise or lower the signal. The gist of the method:
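HUVEC/PBMC co-culture, LPS system; 24 h after dosing; IL-1a by ELISA; gain or loss of signal fitted bidirectionally vs DMSO baseline.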

Read-out in experiment [10]: Monocyte Chemoattractant Protein-1 (MCP1), CCL2 (gene 6347)
The experiment is described as follows: BSK_LPS_MCP1: BioMAP Diversity Plus: LPS Assay for Monocyte Chemoattractant Protein-1 (MCP1) Biomarker Activity (AID 2283081). As to conditions: primary human HUVEC with PBMC; actives raise or lower the signal. The gist of the method:
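ELISA read-out of MCP-1 after 24 h chemical dosing of a human umbilical vein endothelial cell/peripheral blood mononuclear cell co-culture stimulated with LPS. Gain or loss of signal fitted relative to DMSO controls.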

Experiment [11] in a line: BSK_LPS_PGE2: BioMAP Diversity Plus: LPS Assay for Prostaglandin E2 (PGE2) Biomarker Activity (AID 2283082). The settings on record: primary human HUVEC with PBMC; actives raise or lower the signal. The method in brief: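 HUVEC plus human PBMC co-culture stimulated with LPS; secreted PGE2 quantified by ELISA 24 h after chemical dosing. Activity fitted bidirectionally against DMSO baseline; parallel SRB staining (0.1% SRB after 10% TCA fixation, 560 nm) flags overt cytotoxicity.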

Read-out in experiment [12]: Macrophage colony-stimulating factor (MCSF), CSF1 (gene 1435)
The experiment is described as follows: BSK_LPS_MCSF: BioMAP Diversity Plus: LPS Assay for Macrophage colony-stimulating factor (MCSF) Biomarker Activity (AID 2283083). The settings on record: primary human HUVEC with PBMC; actives raise or lower the signal. The method in brief: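 HUVEC + PBMC co-culture (human primary), 24 h post-dose; M-CSF by ELISA; gain/loss of signal fitted bidirectionally vs DMSO baseline.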

Read-out in experiment [13]: Tissue Factor, F3 (gene 2152)
Description: BSK_LPS_TissueFactor: BioMAP Diversity Plus: LPS Assay for Tissue Factor Biomarker Activity (AID 2283084). As to conditions: primary human HUVEC with PBMC; actives raise or lower the signal. The gist of the method: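 HUVEC/PBMC co-culture, LPS-activated; CD142 ELISA read 24 h post-dose; bidirectional curve fit vs DMSO negative control.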

Read-out in experiment [14]: Vascular cell adhesion molecule 1 (VCAM1), VCAM1 (gene 7412)
The experiment is described as follows: BSK_LPS_VCAM1: BioMAP Diversity Plus: LPS Assay for Vascular cell adhesion molecule 1 (VCAM1) Biomarker Activity (AID 2283086). As to conditions: primary human HUVEC with PBMC; actives raise or lower the signal. The gist of the method: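 Human umbilical vein endothelial cells co-cultured with PBMC and stimulated with LPS; VCAM-1 measured by ELISA 24 h after dosing. Bidirectional curve fitting against DMSO baseline; cytotoxicity tracked in parallel by SRB total-protein staining.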

Read-out in the next experiment: CD38, CD38 (gene 952)
The experiment is described as follows: BSK_SAg_CD38: BioMAP Diversity Plus: SAg Assay for CD38 Biomarker Activity (AID 2283087). The settings on record: primary human HUVEC with PBMC; actives raise or lower the signal. The method in brief: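 Human HUVEC plus PBMC co-culture stimulated with superantigen; CD38 measured by ELISA 24 h after chemical dosing. Fluorescence read-out, bidirectional fit against DMSO; cytotoxicity tracked in parallel by SRB and Alamar Blue.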

Read-out in experiment [15]: CD40, CD40 (gene 958)
The experiment is described as follows: BSK_SAg_CD40: BioMAP Diversity Plus: SAg Assay for CD40 Biomarker Activity (AID 2283088). The settings on record: primary human HUVEC with PBMC; actives raise or lower the signal. The gist of the method:
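HUVEC/PBMC co-culture, 24 h post-dose; CD40 by ELISA, fluorescence intensity; bidirectional fit vs DMSO negative control.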

Read-out in another experiment: CD69, CD69 (gene 969)
Description: BSK_SAg_CD69: BioMAP Diversity Plus: SAg Assay for CD69 Biomarker Activity (AID 2283089). The settings on record: primary human HUVEC with PBMC; actives raise or lower the signal. The gist of the method:
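ELISA, fluorescence read-out: CD69 on human umbilical vein endothelial cell + PBMC co-culture, 24 h post-dosing. Gain or loss of signal fitted bidirectionally against DMSO baseline.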

Read-out in experiment [16]: Monocyte Chemoattractant Protein-1 (MCP1), CCL2 (gene 6347)
The experiment is described as follows: BSK_SAg_MCP1: BioMAP Diversity Plus: SAg Assay for Monocyte Chemoattractant Protein-1 (MCP1) Biomarker Activity (AID 2283090). The settings on record: primary human HUVEC with PBMC; actives raise or lower the signal. The gist of the method: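 MCP-1 levels in the endothelial–PBMC SAg co-culture were quantified by ELISA at 24 h post-dosing; both increases and decreases versus DMSO scored. Cytotoxicity monitored by SRB total protein in parallel cultures.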

Read-out in experiment [17]: E-selectin (Homo sapiens) (UniProt P16581)
Description: BSK_SAg_Eselectin: BioMAP Diversity Plus: SAg Assay for Eselectin Biomarker Activity (AID 2283091). As to conditions: primary human HUVEC with PBMC; actives raise or lower the signal. The method in brief:
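E-selectin ELISA readout at 24 h post-dosing in human umbilical vein endothelial cell/PBMC co-culture; gain or loss of signal fitted relative to DMSO baseline.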

Read-out in experiment [18]: Tumor necrosis factor (Homo sapiens) (UniProt P01375)
Description: BSK_LPS_TNFa: BioMAP Diversity Plus: LPS Assay for Tumour Necrosis Factor alpha (TNFa) Biomarker Activity (AID 2283085). As to conditions: primary human HUVEC with PBMC; actives raise or lower the signal. The method in brief: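 Human umbilical vein endothelial cells co-cultured with PBMC and stimulated with LPS. TNFa was measured by ELISA 24 h after chemical dosing, fitted bidirectionally relative to DMSO.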

Molecules are shown by their SMILES. The source made the active and inactive calls. The calls were made as follows: active = hit-call score of the fitted dose curve at least 0.9, where 1 is the maximum; inactive = score below 0.9.

Sequence of E-selectin (Homo sapiens) (P16581 whole entry, looked up): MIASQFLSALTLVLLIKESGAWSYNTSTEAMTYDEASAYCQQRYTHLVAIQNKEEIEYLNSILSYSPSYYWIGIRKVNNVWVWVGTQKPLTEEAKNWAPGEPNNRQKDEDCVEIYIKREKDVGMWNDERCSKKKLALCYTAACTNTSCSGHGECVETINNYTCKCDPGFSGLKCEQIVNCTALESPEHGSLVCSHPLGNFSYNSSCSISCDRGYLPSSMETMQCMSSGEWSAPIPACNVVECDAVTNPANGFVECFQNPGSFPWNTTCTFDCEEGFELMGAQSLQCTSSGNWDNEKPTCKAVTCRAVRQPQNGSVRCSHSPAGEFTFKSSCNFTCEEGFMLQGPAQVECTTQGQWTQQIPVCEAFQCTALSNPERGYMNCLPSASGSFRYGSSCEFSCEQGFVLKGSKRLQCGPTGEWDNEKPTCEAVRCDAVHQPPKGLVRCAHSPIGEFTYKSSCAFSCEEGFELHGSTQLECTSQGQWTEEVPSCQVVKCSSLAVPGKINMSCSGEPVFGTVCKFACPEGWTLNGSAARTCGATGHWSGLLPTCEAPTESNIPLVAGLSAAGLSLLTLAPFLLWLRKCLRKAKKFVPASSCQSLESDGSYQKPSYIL
Sequence of Tumor necrosis factor (Homo sapiens) (P01375 whole entry, looked up): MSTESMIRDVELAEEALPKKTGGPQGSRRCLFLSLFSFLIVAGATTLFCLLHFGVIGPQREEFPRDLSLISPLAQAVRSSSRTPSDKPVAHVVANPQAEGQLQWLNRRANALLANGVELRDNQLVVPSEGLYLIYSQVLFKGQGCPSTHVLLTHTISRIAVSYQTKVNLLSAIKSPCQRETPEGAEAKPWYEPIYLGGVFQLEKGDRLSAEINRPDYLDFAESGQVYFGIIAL

As for `CCC(O)=C1C(=O)CC(C(=O)O)CC1=O` (stereo unspecified), the outcome in experiment [1] was “inactive”; in experiment [2], “inactive”; in experiment [3], “inactive”; in experiment [4] it was “inactive”; with CD40, CD40 (gene 958) [5], “inactive”; in [6] it was “inactive”. Besides, the outcome in experiment [7], in experiment [8], in experiment [9], in experiment [10], in experiment [11] and in experiment [12] was inactive. Besides, the outcome in experiment [13] is “inactive”; in [14], “inactive”; with CD38, CD38 (gene 952), “inactive”; with CD40, CD40 (gene 958) [15] it was “inactive”; with CD69, CD69 (gene 969), “inactive”; in [16] it was “inactive”. Besides, the outcome in experiment [17] was inactive.
The AC50 is the concentration at which the activity in the assay is half-maximal. With `COc1c(Cl)ccc(Cl)c1C(=O)O`, the outcome was “inactive” in [1]; “inactive” in experiment [3]; “inactive” in experiment [4]; “inactive” in the experiment with CD40, CD40 (gene 958) [5]; “inactive” in experiment [6]; “inactive” in experiment [7]. Besides, the outcome in [8], in experiment [9], in experiment [10], in [11], in experiment [12] and in [13] was inactive. Moreover, the outcome is “inactive” in experiment [14]; “inactive” with CD38, CD38 (gene 952); “inactive” with CD40, CD40 (gene 958) [15]; “inactive” with CD69, CD69 (gene 969); “inactive” in experiment [17]. Besides, the half-maximal activity concentration (AC50) in experiment [16] is 11.8 µM (active).
In the case of `CCN(Cc1c(F)cccc1Cl)c1c([N+](=O)[O-])cc(C(F)(F)F)cc1[N+](=O)[O-]`, the outcome in experiment [1], in experiment [2], in experiment [3], in [4], in [6] and in experiment [9] was inactive. In addition, the outcome was “inactive” in [10]; “inactive” in experiment [11]; “inactive” in experiment [13]; “inactive” in experiment [18]; “inactive” in [14]; “inactive” in the experiment with CD40, CD40 (gene 958) [15]. The outcome in the experiment with CD69, CD69 (gene 969) was “inactive”; in experiment [16], “inactive”; in experiment [17] it was “inactive”. Further, the half-maximal activity concentration (AC50) with CD40, CD40 (gene 958) [5] is 9.02 µM (active); in experiment [8], 14.1 µM (active); in [12], 11.6 µM (active); with CD38, CD38 (gene 952), 8.9 µM (active).
